Shown are actives, neighbours in structure and some others; about 1.2% of the full set was active somewhere.
RXFP1 antagonist = RXFP1 (human) relaxin receptor antagonism; 0.59% of 350,000 active; AID 1259400; activity change, negative = inhibition, % at 57.5 µM; HEK293-RXFP1, relaxin-stimulated cAMP HTRF, 30 min; hits give low values;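 active = activity change of -60% or lower, but not beyond a set lower limit; inconclusive = change between -60% and -40%, or beyond the set limit; inactive = change above -40%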
Target sequence (Q9HBX9 whole entry, looked up): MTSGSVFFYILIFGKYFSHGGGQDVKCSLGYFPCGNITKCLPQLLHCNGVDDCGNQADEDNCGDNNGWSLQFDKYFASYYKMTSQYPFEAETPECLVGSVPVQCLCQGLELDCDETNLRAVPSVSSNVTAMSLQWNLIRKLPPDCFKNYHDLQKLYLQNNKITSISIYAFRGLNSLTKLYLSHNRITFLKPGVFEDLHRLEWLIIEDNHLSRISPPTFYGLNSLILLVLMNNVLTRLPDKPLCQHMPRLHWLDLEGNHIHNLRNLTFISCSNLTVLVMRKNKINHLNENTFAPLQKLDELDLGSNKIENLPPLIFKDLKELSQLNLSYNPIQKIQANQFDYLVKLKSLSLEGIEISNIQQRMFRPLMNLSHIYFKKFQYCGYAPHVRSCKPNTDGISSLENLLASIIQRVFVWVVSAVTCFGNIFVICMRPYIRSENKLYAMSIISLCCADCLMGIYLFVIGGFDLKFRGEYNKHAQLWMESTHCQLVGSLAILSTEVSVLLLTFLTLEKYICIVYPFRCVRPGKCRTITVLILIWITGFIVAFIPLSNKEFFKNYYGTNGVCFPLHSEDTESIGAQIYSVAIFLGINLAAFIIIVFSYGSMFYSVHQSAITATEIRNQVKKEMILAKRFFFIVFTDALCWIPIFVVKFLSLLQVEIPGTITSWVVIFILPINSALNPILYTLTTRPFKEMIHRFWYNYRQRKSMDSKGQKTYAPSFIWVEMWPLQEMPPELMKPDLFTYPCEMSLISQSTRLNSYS
MmCpn inh = M. maripaludis TRiC chaperonin inhibition; 0.031% of 330,000 active; Potency, µM (doses to about 76.9 µM), most hits filed as inhibitors; purified Mm-Cpn ATPase, ADP Transcreener TR-FRET; AID 504842; note: nearly all actives have a fitted effect of over 80% in size
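ATPase read-out: TR-FRET ADP immunoassay (anti-ADP Eu cryptate vs ADP-d2), ex 320 nm, em 590/665 nm; signal drops as ADP forms. Enzyme 25 nM, ATP 10 uM, 30 min at 37°C after 10 min compound preincubation.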
RXFP1 agonist = activates the human relaxin receptor RXFP1; HEK293T-RXFP1 cAMP TR-FRET, 30 min; response scale: percent of porcine relaxin response, buffer zero; Potency, µM (series often up to 57.5 µM), most hits filed as activators; 0.3% of 370,000 active; AID 2676; note: nearly all actives have a fitted effect of over 60% in size
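HEK293 cells stably expressing RXFP1, treated 30 min at 37C with compounds plus PDE4 inhibitor Ro 20174; cAMP measured by HTRF TR-FRET. Normalized to buffer and 29 nM porcine relaxin; EC50 by Hill fit.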
gsp agonist = activates gsp, the McCune-Albright syndrome mutation. gsp mutant cells, cAMP HTRF, 30 min. Potency, µM (highest dose often 76.9 µM), usual class: activators. 0.13% of 340,000 active. AID 624287; active = well fitted activation curve with a large enough effect; inconclusive = small, poorly fitted or top-dose-only effect, or another doubt; inactive = no such curve, though single readings can be large or run the other way; cell line not stated here;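 note: phosphodiesterase inhibitor Ro 20-1724 added with compounds to block cAMP breakdown; nearly all actives have a fitted effect of over 60% in size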
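Cells in DMEM/10% FBS with G418 were pretreated with compounds in DMSO plus […] (300 uM stock) for 30 min at 37C. cAMP was measured by HTRF (cAMP-d2 plus anti-cAMP antibody-K) after 30 min at room temperature.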
CCT chaperon mod = cytosolic chaperonin activity modulation. purified chaperonin ATPase assay, HTRF ADP detection, 30 min. activity change, % (test concentration not listed), hits read low. 0.3% of 360,000 active; in the data active = activity change below about -30%
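We incubate TRiC, 40 or 20 nM final, with library compounds at 76 uM and 10 uM ATP for 30 min at 37 °C. ADP formed is detected with Transcreener HTRF reagents after 30 min at room temperature.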
gsp antagonist = antagonists of gsp mutant (McCune-Albright syndrome). gsp-mutant cells, cAMP HTRF, 30 min. Potency, µM (top dose mostly 76.9 µM), usual class: inhibitors. 0.4% of 340,000 active; calls by dose curve; cell line not stated here;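 note: intracellular cAMP measured with PDE inhibitor Ro 20-1724 present during compound exposure; nearly all actives have a fitted effect of over 65% in size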
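G418-selected cells were plated in DMEM/10% FBS for 16-24 h at 37C, then treated with compounds plus the PDE inhibitor […] (300 uM solution added) for 30 min at 37C. Intracellular cAMP was measured by HTRF after 30 min lysis at room temperature.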
Hits are given with their value; n = inactive; u = inconclusive; x = not tested or not shown; ! = repeats disagree; [ ] = dose if it differs, or a comment. Unless noted, calls come from the whole dose curve; as a rule, active = well fitted curve in the direction sought with a large enough effect; inconclusive = small, poorly fitted or top-dose-only effect, or another doubt; inactive = no such curve, though single readings can be large; an effect the other way counts as inactive or inconclusive.

SMILES	RXFP1 antagonist	MmCpn inh	RXFP1 agonist	gsp agonist	CCT chaperon mod	gsp antagonist
CC(C)c1ccccc1NC(=S)NC(=O)C1CCCCC1	-65	n	x	u	n	n
O=C(O)c1ccc2nc(-c3ccco3)c(-c3ccco3)nc2c1	u	n	n	3.55µM	n	n
Cc1ccc2c(c1C)-c1c(ccc(C)c1C)C(=O)C2=O	-68.7	x	x	n	n	n
CC(C)CCn1c(=O)c2ccccc2n2c(CCC(=O)NC3CCN(Cc4ccccc4)CC3)nnc12	n	n	n	n	n	n
Cc1cc(C)cc(NC(=O)CCCn2c3ccccc3c(=O)c3ccccc32)c1	n	x	n	x	x	x
CCN(CC)CCNC(=O)c1cc2c(-c3ccc(Cl)cc3)nn(C)c2s1	x	n	n	u	n	n
O=C(c1ccc(Nc2nc3ccccc3n3nnnc23)cc1)N1CCN(c2ccc(F)cc2)CC1	n	x	n	x	x	x
CC12CCC(=O)N1C(C(=O)Nc1nc3ccc(Cl)cc3s1)CS2 (stereo not given)	-60.4	n	n	n[15.4 µM]	n	n
Cc1c(C(N)=O)nnn1-c1ccc(Br)cc1	n	x	n	x	x	x
COc1ccc(-c2cn3c(n2)sc2cc(C(=O)NCC(C)c4ccccc4)ccc23)cc1 (stereo not given)	n	x	n	x	x	x
Clc1cccc(N2CCN(c3ncnc4c3nc3n4CCCCC3)CC2)c1	x	x	n	x	x	x
O=C(c1cccc(N2C(=O)C3C4C=CC(C4)C3C2=O)c1)N1CCN(c2ccc(F)cc2)CC1 (stereo not given)	n	n	n	n	n	n
CC1CCN(C(=O)CSc2ccc(-c3cccc([N+](=O)[O-])c3)nn2)CC1	n	n	n	n[15.4 µM]	n	28µM
CCN1CCN(C(=O)CCCCCn2c(=O)[nH]c3cc(C(=O)OC)ccc3c2=O)CC1	n	n	n	u	n	n
CC1Cc2cc(/C(O)=C3/C(=O)C(=O)N(Cc4cccnc4)C3c3cccc(O)c3)ccc2O1 (stereo not given)	u	n	n	u	-78.8	n
O=C(CSc1ccc2nnc(-c3ccncc3)n2n1)NCc1ccco1	x	n	n	18µM	n	n
COCCCN1C(=O)C(=O)/C(=C(/O)c2ccc(S(=O)(=O)N3CCCCC3)cc2)C1c1ccc(O)c(OC)c1 (stereo not given)	n	n	n	n	n	n
CSc1ccc(/C=N/NC(=O)C[n+]2ccccc2)cc1	n	n	n	20µM	n	n
Cc1ccc(S(=O)(=O)N2CCN(Cc3cc(Br)ccc3O)CC2)cc1	x	x	n	x	x	x
Nc1cc(C(F)(F)F)ccc1S	n	x	x	x	x	x
CCOc1ccc(-n2c(SCc3nc(-c4ccc(OC)cc4)no3)nnc2-c2ccncc2)cc1	x	x	n	x	x	x
CCCCCCCCn1c2c(c(=N)c3ccccc31)CCC2	n	n	n	n[15.4 µM]	n	n
CCN(CC)c1ccc(NC(=O)c2cccn2-c2nnc(N3CCCCC3)s2)c(C)c1	-60	x	n	x	x	x
Cc1cccc(NC(=S)N(CCc2nc3cc(C)c(C)cc3[nH]2)Cc2cccnc2)c1	n	n	n	n	n	n
CCC(=O)Nc1cc(C(=O)OCC(=O)c2ccc(Cl)cc2Cl)ccc1C	n	n	n	n	n	n
SMILES	RXFP1 antagonist	MmCpn inh	RXFP1 agonist	gsp agonist	CCT chaperon mod	gsp antagonist
CC1=NN(c2ccccc2)C(=O)C1C=Nc1ccc(N(C)C)cc1 (stereo not given)	-69	u	n	n[15.4 µM]	n	u
CCN(CC)c1ccc2cc(-c3nc(-c4cccs4)no3)c(=O)oc2c1	n	x	n	x	x	x
Cc1ccc(-c2nc(N)sc2-c2ccccc2)cc1C	-83.8	n	n	n	n	n
COC(=O)c1sc(NC(=O)c2c(OC)cccc2OC)c(C#N)c1C	n	u	u	28µM	n	n
CC(C)CCC(CCNCc1ccccn1)c1ccc(Cl)cc1 (stereo not given)	-68.6	n	n	n	n	n
FC(F)Oc1ccc(NC(=S)NCc2nc3ccccc3[nH]2)cc1	n	n	n	n[15.4 µM]	-37	n
CC1=CC(c2ccccc2)n2nc(N)nc2N1 (stereo not given)	x	x	x	n	-87	n
